Reference: PubChem BioAssay (Tox21)
Results filed as inconclusive are left out. The source made the active and inactive calls. Unless noted, the call rests on the fitted dose curve; in most records, active means well fitted curve in the direction sought with a large enough effect in the repeat runs; inconclusive means weak or mixed curves; inactive means no such curve, though single readings can be large; an effect the other way counts as inactive or inconclusive.

Columns and labels:
[1] = qHTS assay for small molecule agonists of the p53 signaling pathway (AID 651631; calls by dose curve; further: nearly all actives have a fitted effect of over 15% in size; further: potency means the concentration at half of the fitted maximal effect)
In short: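 Testing took place in human colorectal HCT-116 cells with stable p53RE-driven beta-lactamase. After 16 h of compound exposure at 37 °C, a FRET substrate was added and fluorescence recorded 2 h later.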

[2] = qHTS assay for small molecules that induce genotoxicity in human embryonic kidney cells expressing luciferase-tagged ATAD5 (AID 651632); further: nearly all actives have a fitted effect of over 15% in size
In short: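 Test compounds were delivered by pin tool onto HEK293T reporter cells (2,000/well) expressing ATAD5 fused to luciferase. After 16 hr at 37C, 5% CO2, Amplite was added for 30 min at room temperature and luminescence was measured.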

[3] = qHTS assay for small molecule agonists of the p53 signaling pathway - cell viability (AID 651633; calls by dose curve; further: nearly all actives have a fitted effect of over 30% in size)
In short: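 Viability counter-read: CellTiter-Glo luminescence (30 min, room temperature) in the same p53RE-bla plates. These plates had been exposed to compounds for 16 h at 37 C.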

[4] = qHTS assay for small molecules that induce genotoxicity in human embryonic kidney cells expressing luciferase-tagged ATAD5 - cell viability (AID 651634; calls by dose curve; further: nearly all actives have a fitted effect of over 25% in size)
In short: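 Quantitative high-throughput format. HEK293T cells expressing ATAD5 fused to luciferase were plated at 2,000 cells/well and treated 15.5 hr with compound versus DMSO. Viability was determined by fluorescent live-cell protease substrate, 30 min at 37C.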

[5] = qHTS assay for small molecule disruptors of the mitochondrial membrane potential - cell viability (AID 720634; calls by dose curve;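 further: human HepG2 liver cancer cells; nearly all actives have a fitted effect of over 20% in size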)
In short: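 Same-well counter-screen: following the MMP dye addition, CellTiter-Glo was added to 1 hr compound-treated HepG2 cells and luminescence read after 30 min at room temperature.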

[6] = qHTS assay for small molecule disruptors of the mitochondrial membrane potential (AID 720635); further: potency means the concentration at half of the fitted maximal effect
In short: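 Mitochondrial membrane potential tracked with Mito-MPS dye, red aggregates (ex 540/em 590 nm) against green monomers (ex 490/em 535 nm). Compound treatment 1 hr at 37C, dye 30 min in HepG2.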

[7] = qHTS assay to test for compound auto fluorescence at 590 nm (red) in HepG2 cells (AID 720674)
In short: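 Red autofluorescence (Ex/Em 540/590 nm, Rose Bengal sodium equivalents) was measured in HepG2 cells, 2,000 per well in MEM plus 10% FBS, plated overnight at 37 C. Readings were taken 1 hr after adding 23 nL compound or DMSO, at 37 C and 5% CO2.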

[8] = qHTS assay to test for compound auto fluorescence at 535 nm (green) in HepG2 cells (AID 720675)
[9] = qHTS assay to test for compound auto fluorescence at 590 nm (red) in HEK293 cells (AID 720679)
In short: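 Autofluorescence equivalency to Rose Bengal sodium, 540/590nm, in HEK293 cells exposed overnight to 23 nL compound per well.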

[10] = qHTS assay to test for compound auto fluorescence at 460 nm (blue) in HEK293 cell free culture (AID 720681)
In short: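 Blue fluorescence (Ex 405/Em 460 nm, triamterene-equivalent) was read immediately after pin transfer of compound or DMSO into medium (DMEM, 10% FBS) without cells.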

[11] = qHTS assay to test for compound auto fluorescence at 535 nm (green) in HEK293 cell free culture (AID 720682)
In short: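 DMEM + 10% FBS, cell-free; cpd or DMSO pinned in; Ex485/Em535 read; output as fluorescein-equivalent signal.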

[12] = qHTS assay to test for compound auto fluorescence at 590 nm (red) in HEK293 cell free culture (AID 720683)
In short: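 Red-channel autofluorescence of compounds in culture medium (DMEM, 10% FBS), no cells, measured at 540/590 nm. Rose Bengal sodium is the reference fluorophore for equivalence.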

[13] = qHTS assay to test for compound auto fluorescence at 590 nm (red) in HepG2 cell free culture (AID 720684)
In short: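 No cells present: MEM + 10% FBS only. Compound pinned in, red label read (540/590 nm). Activity = fluorescence equivalent to Rose Bengal sodium.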

[14] = qHTS assay to test for compound auto fluorescence at 460 nm (blue) in HepG2 cell free culture (AID 720685)
In short: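 Cell-free plates of MEM plus 10% FBS received 23 nL compound or DMSO vehicle; blue-channel (405/460 nm) intensity scored against triamterene as reference fluorophore.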

[15] = qHTS assay to test for compound auto fluorescence at 535 nm (green) in HepG2 cell free culture (AID 720686)
[16] = qHTS assay to test for compound auto fluorescence at 460 nm (blue) in HepG2 cells (AID 720687)
In short: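 Blue-channel autofluorescence (Ex/Em 405/460 nm, triamterene-equivalent) was measured after 1 hr compound exposure at 37 C, 5% CO2. Cells were HepG2, plated overnight at 37 C in MEM plus 10% FBS.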

[17] = target: Glucocorticoid receptor (Homo sapiens) (UniProt P04150); test: qHTS assay to identify small molecule agonists of the glucocorticoid receptor (GR) signaling pathway (AID 720691; active means well fitted activation curve with a large enough effect in the signal ratio in the repeat runs, not every such curve was filed as active; the % refers to the signal ratio); conditions: GR-bla HeLa, beta-lactamase reporter ratio, 18 h; activation: at 62.4 µM (top of the series) unless noted
Sequence of Glucocorticoid receptor (Homo sapiens) (P04150 whole entry, looked up): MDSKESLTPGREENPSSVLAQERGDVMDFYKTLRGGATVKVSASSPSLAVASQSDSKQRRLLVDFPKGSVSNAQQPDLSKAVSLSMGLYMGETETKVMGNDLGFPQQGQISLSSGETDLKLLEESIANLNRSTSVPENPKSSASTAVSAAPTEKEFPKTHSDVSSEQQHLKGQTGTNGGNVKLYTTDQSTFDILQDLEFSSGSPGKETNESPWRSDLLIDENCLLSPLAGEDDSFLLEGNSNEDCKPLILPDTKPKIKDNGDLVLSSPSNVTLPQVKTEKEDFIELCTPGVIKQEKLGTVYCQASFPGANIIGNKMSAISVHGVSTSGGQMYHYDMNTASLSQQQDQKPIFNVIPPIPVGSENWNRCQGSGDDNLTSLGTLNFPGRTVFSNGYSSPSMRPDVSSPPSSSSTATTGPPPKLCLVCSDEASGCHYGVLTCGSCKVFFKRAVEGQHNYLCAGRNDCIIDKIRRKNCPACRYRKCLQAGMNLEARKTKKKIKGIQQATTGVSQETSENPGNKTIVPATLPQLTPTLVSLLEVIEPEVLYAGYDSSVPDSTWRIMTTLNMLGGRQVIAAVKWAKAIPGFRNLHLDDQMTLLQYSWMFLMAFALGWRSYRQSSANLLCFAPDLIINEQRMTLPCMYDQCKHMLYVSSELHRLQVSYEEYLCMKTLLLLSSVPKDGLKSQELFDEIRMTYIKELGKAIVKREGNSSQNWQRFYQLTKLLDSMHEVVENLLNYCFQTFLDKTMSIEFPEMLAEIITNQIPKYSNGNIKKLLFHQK
In short: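 A HeLa cervical cancer line expressing GR and a glucocorticoid response element-driven beta-lactamase gene is treated with compounds for 18 h; LiveBLAzer B/G FRET substrate is then applied and fluorescence read.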

[18] = target: Glucocorticoid receptor (Homo sapiens) (UniProt P04150); test: qHTS assay to identify small molecule antagonists of the glucocorticoid receptor (GR) signaling pathway (AID 720692; active means well fitted inhibition curve with a large enough effect in the signal ratio in the repeat runs, not every such curve was filed as active; the % refers to the signal ratio)
In short: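 GRE-bla HeLa line, dex-stimulated (5 nM final). Compound exposure 18 h, 37 C. Beta-lactamase FRET read after 2 h RT substrate.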

[19] = qHTS assay to test for compound auto fluorescence at 535 nm (green) in HEK293 cells (AID 720680)
[20] = qHTS assay to test for compound auto fluorescence at 460 nm (blue) in HEK293 cells (AID 720678)
In short: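 Auto fluorescence in the blue band was quantified as triamterene equivalency. HEK293 cells were seeded at 2,000/well, dosed after a 4-5 hr attachment, and kept overnight at 37C before the 405/460 nm reading.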
On the % scale 0 is the no-effect control and ±100 the full control effect.

O=C(O)c1ccco1
inactive: Potency [1] | Potency [2] | Potency [3] | Potency [4] | Potency [5] | Potency [6] | Potency [7] | Potency [8] | Potency [9] | outcome [10] | outcome [11] | Potency [12] | Potency [13] | outcome [14] | Potency [15] | outcome [16]

CCCCC(CC)COC(=O)CCCCCCCCC(=O)OCC(CC)CCCC (stereo unspecified)
inactive: Potency [1] | Potency [2] | Potency [3] | Potency [4] | Potency [5] | Potency [6] | Potency [7] | Potency [8] | Potency [9] | outcome [10] | outcome [11] | Potency [13] | outcome [14] | Potency [15] | outcome [16] | Potency [17] | Potency [18]

CC1OC(=O)C(C)OC1=O (stereo unspecified)
inactive: Potency [1] | Potency [2] | Potency [3] | Potency [4] | Potency [5] | Potency [6] | Potency [7] | Potency [8] | Potency [9] | outcome [19] | outcome [10] | outcome [11] | Potency [12] | Potency [13] | outcome [14] | Potency [15] | outcome [16] | Potency [17] | Potency [18]

CC(CC=O)c1ccccc1 (stereo unspecified)
active: Potency [6] 54.5 µM
inactive: Potency [1] | Potency [2] | Potency [3] | Potency [4] | Potency [5] | Potency [7] | Potency [8] | outcome [20] | Potency [9] | outcome [19] | outcome [10] | outcome [11] | Potency [13] | outcome [14] | Potency [15] | outcome [16]

C=CCOC(=O)CCC1CCCCC1
inactive: Potency [1] | Potency [2] | Potency [3] | Potency [4] | Potency [5] | Potency [6] | Potency [7] | Potency [8] | Potency [9] | outcome [19] | outcome [10] | outcome [11] | Potency [12] | Potency [13] | outcome [14] | outcome [16] | Potency [17] | Potency [18]

CNC(=O)CN(CCN(CCN(CC(=O)[O-])CC(=O)NC)CC(=O)[O-])CC(=O)[O-].O.[Gd+3]
inactive: Potency [1] | Potency [2] | Potency [3] | Potency [4] | Potency [5] | Potency [6] | Potency [7] | Potency [8] | outcome [20] | outcome [19] | outcome [10] | outcome [11] | Potency [13] | outcome [14] | Potency [15] | outcome [16] | Potency [17] | Potency [18]

O=C(O)CNCC(=O)O
inactive: activation [1] -5.9% [at 8.3 µM] | activation [2] 0.678% [at 8.08 µM] | activity change, negative = cytotoxicity [3] 6.66% [at 8.08 µM] | activity, negative = cytotoxicity [4] 24.8% [at 8.08 µM] | activity change, negative = cytotoxicity [5] -5.3% [at 8.08 µM] | ratio activity, negative = MMP loss [6] 15% [at 8.08 µM] | fluorescence, % of fluorescein control [8] -0.0488% [at 3.72 µM] | fluorescence, % of triamterene [20] -0.267% [at 3.72 µM] | fluorescence, % of fluorescent control [9] -0.0175% [at 3.72 µM] | fluorescence, % of fluorescein [19] -0.0204% [at 3.72 µM] | fluorescence, % of fluorescent control [10] -0.259% [at 3.72 µM] | activity change [11] -0.144% [at 3.72 µM] | fluorescence, % of fluorescent control [12] -0.223% [at 3.72 µM] | fluorescence, % of Rose Bengal [13] -0.109% [at 3.72 µM] | fluorescence, % of fluorescent control [14] -0.156% [at 3.72 µM] | fluorescence, % of fluorescein control [15] -0.0374% [at 3.72 µM] | fluorescence, % of fluorescent control [16] -0.0767% [at 3.72 µM] | activation [17] -1.96% [at 6.9 µM]

O=CC1CC=CCC1 (stereo unspecified)
inactive: Potency [1] | Potency [2] | Potency [3] | Potency [4] | Potency [5] | Potency [6] | Potency [7] | Potency [8] | outcome [20] | outcome [19] | outcome [10] | outcome [11] | Potency [12] | Potency [13] | outcome [14] | Potency [15] | outcome [16]

O=C1c2ccccc2S(=O)(=O)N1CCCCN1CCN(c2ncccn2)CC1
inactive: Potency [1] | Potency [2] | Potency [3] | Potency [4] | Potency [5] | Potency [6] | Potency [7] | Potency [8] | outcome [20] | Potency [9] | outcome [19] | outcome [10] | outcome [11] | Potency [12] | Potency [13] | outcome [14] | Potency [15] | outcome [16] | Potency [17] | Potency [18]

CCCCCCCCCCCC(=O)OC[C@@H](O)[C@H]1OC[C@H](OCCO)[C@H]1OCCO
inactive: Potency [1] | Potency [2] | Potency [3] | Potency [4] | Potency [5] | Potency [6] | Potency [7] | Potency [8] | Potency [9] | outcome [19] | outcome [10] | outcome [11] | Potency [12] | Potency [13] | outcome [14] | Potency [15] | outcome [16]

O=C1OC(=O)C2C3C=CC(C3)C12 (stereo unspecified)
inactive: Potency [1] | Potency [2] | Potency [3] | Potency [4] | Potency [5] | Potency [6] | Potency [7] | Potency [8] | outcome [20] | outcome [19] | outcome [10] | outcome [11] | Potency [12] | Potency [13] | outcome [14] | Potency [15] | outcome [16]

CN1C[C@H]2c3ccccc3Oc3ccc(Cl)cc3[C@@H]2C1
inactive: Potency [2] | Potency [3] | Potency [4] | Potency [5] | Potency [6] | Potency [7] | Potency [8] | outcome [20] | Potency [9] | outcome [19] | outcome [10] | outcome [11] | Potency [12] | Potency [13] | outcome [14] | Potency [15] | outcome [16] | Potency [17]
active: Potency [1] 29.8 µM

Cc1ccccc1S(=O)(=O)O
inactive: Potency [1] | Potency [2] | Potency [3] | Potency [4] | Potency [5] | Potency [6] | Potency [7] | Potency [8] | outcome [20] | Potency [9] | outcome [19] | outcome [10] | outcome [11] | Potency [12] | Potency [13] | outcome [14] | Potency [15] | outcome [16]
